According to PubChem BioAssay (NCI):
Compounds without any hit were thinned out: in the full panel of roughly 83,000, 20% have a hit.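 Method: cells in 96-well plates; compound added at one concentration; 48 h incubation; percent growth measured; values under 10 scored active.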 A number with no mark means an inactive call. The source made the active and inactive calls.

Tests used:
Test in all cases: NCI-60 one-dose screen, 48 h (100 = growth as untreated, 0 = no growth, -100 = all killed)
NCI-H23 lung = settings: 10 µM unless noted
NCI-H226 lung = settings: 10 µM unless noted
NCI-H322M lung = settings: 10 µM unless noted
HOP-62 NSCLC = settings: 10 µM unless noted
NCI-H460 lung = settings: 10 µM unless noted
HOP-92 NSCLC = settings: 10 µM unless noted
NCI-H522 lung = settings: 10 µM unless noted
A549/ATCC NSCLC = settings: 10 µM unless noted
786-0 renal = settings: 10 µM unless noted
COLO 205 colon = settings: 10 µM unless noted
DU-145 prostate = settings: 10 µM unless noted
K-562 leukemia = settings: 10 µM unless noted
MDA-MB-231 breast = settings: 10 µM unless noted
RXF 393 renal = settings: 10 µM unless noted
SF-268 CNS = settings: 10 µM unless noted
SF-295 CNS = settings: 10 µM unless noted
SF-539 CNS = settings: 10 µM unless noted
UACC-257 melanoma = settings: 10 µM
M14 melanoma = settings: 10 µM unless noted
MALME-3M melanoma = settings: 10 µM unless noted

Row | SMILES | growth (NCI-H23 lung) | growth (NCI-H226 lung) | growth (NCI-H322M lung) [%] | growth (HOP-62 NSCLC) | growth (NCI-H460 lung) | growth (HOP-92 NSCLC) | growth (NCI-H522 lung) | growth (A549/ATCC NSCLC) [%] | growth (786-0 renal) | growth (COLO 205 colon) | growth (DU-145 prostate) [%] | growth (K-562 leukemia) | growth (MDA-MB-231 breast) | growth (RXF 393 renal) | growth (SF-268 CNS) | growth (SF-295 CNS) | growth (SF-539 CNS) | growth (UACC-257 melanoma) | growth (M14 melanoma) | growth (MALME-3M melanoma)
1 | COc1ccc(/C=C/C(=O)c2ccc(B(O)O)cc2)cc1O | 88% | 92.5% | 96.3 | 89.8% | 73.2% | 52.4% | 85.6% | 66.3 | 84.9% | 101% | 75.6 | 24.6% | 90.8% | 81.4% | 81.6% | 98.5% | 71.3% | 94.3% | 74.1% | –
2 | COc1ccc(NC(=O)CSc2nc3ccc(Cl)cc3c(=O)n2-c2ccccc2C(F)(F)F)c(OC)c1OC | 79.6% | 62% | 86.6 | 60.6% | 82.4% | -2.83% (active) | 32.4% | 72 | – | 92.9% | 79.1 | 92.8% | 54% | 60.3% | 66.7% | 60.9% | 66.9% | 86% | 91.4% | 60.8%
3 | O=S(=O)(NCCCNc1nccc(-c2c(-c3ccc(O)cc3)nc3sccn23)n1)c1ccc(F)cc1 | 1.81% (active) | 3.13% (active) | 17.6 | 10% | 1.37% (active) | 12.3% | -1.49% (active) | 15.9 | 16.4% | 1.03% (active) | 10.6 | 7.51% (active) | 7.09% (active) | -12.7% (active) | 17.8% | -34.9% (active) | 0.696% (active) | 4.9% (active) | -26.2% (active) | –
4 | CCCCC(N)(C(=O)O)C1CCCC1 (centres undefined) | 106% | 101% | 101 | 112% | 107% | 102% | 102% | 94.4 | 96% | 123% | 122 | – | 105% | 106% | 107% | 98.8% | 96.7% | 87.2% | 107% | 127%
5 | COC(=O)[C@H]1[C@H](OC)[C@@H](OC(=O)/C=C/c2ccncc2)CC2CN3CCc4c([nH]c5cc(OC)ccc45)[C@@H]3C[C@@H]21 (some centres undefined) | 97% | 73.7% | 78.4 | 78.5% | 92.5% | 1.2% (active) | 72% | 82.9 | 83.5% | 79.2% | 80 | 57.3% | 62.2% | 72.7% | 80.3% | 90.4% | 91% | 62.3% | 78.4% | –
6 | CCN(Cc1ccccc1)c1ccc(SC#N)cc1 | 80.6% | 112% | 91.6 | 118% | 90% | 53.4% | -26.7% (active) | 102 | 73.4% | 50.4% | 98.3 | 41% | – | 47.6% | 83.8% | 95.3% | 82.2% | 107% | 89.2% | 88%
7 | O=C(O)c1cccc([N+](=O)[O-])c1/C=C/c1ccccc1 | 102% | 96.9% | 90.5 | 92.6% | 103% | 112% | 116% | 104 | 98.1% | 98.9% | 105 | – | 109% | 103% | 97.7% | 95.4% | 107% | 117% | 101% | 90.4%
8 | CCN(CC)c1cc(/C=C/c2ccc(OC)c(OC)c2)nc2cc(F)c(F)cc12 | -2.87% (active) | 24.6% | 90.9 | -78.8% (active) | 84.9% | -53.2% (active) | 33.9% | 64.8 | -18.7% (active) | 105% | 71.8 | – | 8.74% (active) | -58.7% (active) | 7.33% (active) | -66% (active) | 4.7% (active) | 87.7% | 74.6% | 4.61% (active)
9 | O=S(=O)(NCCNc1nccc(-c2c(-c3ccccc3)nc3sccn23)n1)c1ccc(O)cc1 | 50.3% | 46% | 58.2 | 58.9% | 21.4% | 61.3% | 65.4% | 32.2 | 64.1% | 28.5% | 46 | 35.9% | 50% | 45.9% | 46.5% | 47.3% | 59.2% | 82.4% | 35.7% | –
10 | Clc1nc2ccccc2nc1CI | 86% | 68.2% | 89.9 | 105% | 108% | 90.9% | 3.79% (active) | 117 | 101% | 120% | 109 | 21.3% | – | 94.9% | 113% | 95.8% | 97.8% | 119% | 55.3% | 49.5%
11 | c1ccn2nnnc2c1 | 94.8% | 111% | 102 | 87% | 105% | 103% | 101% | 94.3 | 94.3% | 90.6% | 103 | 97.5% | – | 110% | 101% | 101% | 95.5% | 101% | -54.6% (active) | 98.5%
12 | COC(=O)C(CC(=O)c1ccc(-c2ccccc2)cc1)c1ccccc1 (centres undefined) | 76.6% | 63.3% | 96.8 | 75.1% | 90% | 68.3% | -0.151% (active) | 76.6 | 28.7% | 36.7% | 72.7 | 20.6% | 66.3% | 56.5% | 88.7% | 58.6% | 34.7% | 66.7% | 42.6% | –
13 | Cn1c(C(N)=O)cc2c1-c1nc(NC3CCCCC3)ncc1CCC2 | 93.7% | 70.9% | 110 | 90% | 94.3% | 6.02% (active) | 94.9% | 92.2 | 91.2% | 113% | 103 | 101% | 78.4% | 59.5% | 84.8% | 91.3% | 80.6% | 106% | 109% | –
14 | CN=S(=O)(NC(=O)c1ccc(Cl)cc1Cl)c1ccc(Br)s1 (centres undefined) | 104% | 93.8% | 113 | 105% | 98.6% | 65.9% | 102% | 89.5 | 105% | 121% | 111 | 104% | 104% | 103% | 109% | 101% | 97% | 92.5% | 106% | –
15 | CC(=O)Nc1ccc(S(=O)(=O)NC(CCC(=O)Nc2ccc(Cl)cc2)C(=O)O)cc1 (centres undefined) | 97.3% | 96.8% | 96.9 | 92.2% | 105% | 113% | 97.1% | 93.8 | 107% | 97.8% | 102 | 77.4% | 95% | 108% | 102% | 98.8% | 99.2% | 98% | 99.2% | –
16 | CC(=O)Nc1ccc(S(=O)(=O)N2C(=O)CCC2C(=O)Nc2ccccc2)cc1 (centres undefined) | 38.5% | 46.9% | 38 | 30.3% | 15.1% | -5.79% (active) | 27.5% | 21.3 | 26.2% | 12.1% | 50.2 | 11.8% | 25.6% | 57.7% | 61.9% | 1.91% (active) | -22% (active) | 33.7% | 10.3% | –
